The results in this text go back to PubChem BioAssay (NCI).

Some test systems named below: DU-145 prostate; K-562 leukemia; MALME-3M melanoma; MDA-MB-231 breast; RXF 393 renal; SF-268 CNS; SF-295 CNS; SF-539 CNS; UACC-257 melanoma; M14 melanoma; HCT-15 colon; HT29 colon; SNB-75 CNS; SNB-19 CNS; U251 CNS; PC-3 prostate; SK-MEL-5 melanoma; UACC-62 melanoma; LOX IMVI melanoma; SK-MEL-28 melanoma.
Common to all, as to test: NCI-60 one-dose screen, 48 h (100 = growth as untreated, 0 = no growth, -100 = all killed)
Common to all, as to details: 10 µM unless noted

This is part of a sample that, as a whole, favours compounds with a hit. Of some 83,000 tested, about 20% had one in any assay.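 Results are percent growth after 48 hours of single-concentration exposure. 100 means growth as in untreated cells, lower positive values show inhibition; negative values down to -100 show cell death.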 Values without a mark were called inactive. The source made the active and inactive calls. The calls were made as follows: active = growth percent below 10; inactive = the rest.

With `N#Cc1cccc(C2C3=C(COC3=O)N(CCO)c3cc4c(cc32)CCC4)c1` (centres undefined), the growth with DU-145 prostate was 3.87% (active); in the assay on K-562 leukemia, 8.48% (active); in the assay on MALME-3M melanoma it was 48.2%; in the assay with MDA-MB-231 breast, 32.4%; in the assay with RXF 393 renal, 35.5%; in the assay on SF-268 CNS, 30.4%. For the same compound, the growth in the assay with SF-295 CNS is -7.01% (active); in the assay with SF-539 CNS it was -10.1% (active); with UACC-257 melanoma, 69.4%; with M14 melanoma, 2.59% (active); in the assay with HCT-15 colon, 9.99% (active); in the assay with HT29 colon it was 4.8% (active). Further, the growth in the assay on SNB-75 CNS is 43.8%; in the assay with SNB-19 CNS, 23%; with U251 CNS, 14.6%; with PC-3 prostate, 22.9%; with SK-MEL-5 melanoma, -3.37% (active); with UACC-62 melanoma, 45.6%. The growth with LOX IMVI melanoma was 19%.

Take `CCN1C(=O)N(CC)C2C1NN=c1s/c(=C3\C(=O)N(CC(C)C)c4ccccc43)c(=O)n12` (centres undefined): the growth in the assay with DU-145 prostate is 10.4%; with K-562 leukemia, 10.5%; in the assay with MALME-3M melanoma it was 59.6%; in the assay with MDA-MB-231 breast it was 12.3%; in the assay on RXF 393 renal it was 21.9%; with SF-268 CNS, 54.9%. Besides, the growth in the assay on SF-295 CNS was 6.8% (active); with SF-539 CNS it was -23.5% (active); in the assay with UACC-257 melanoma, 65.5%; with M14 melanoma it was 18.8%; in the assay on HCT-15 colon, 12.5%; in the assay on HT29 colon, 2.25% (active). The growth with SNB-75 CNS is 14.9%; with SNB-19 CNS, 28%; with U251 CNS, 12.1%; with PC-3 prostate, 27.7%; with SK-MEL-5 melanoma, 14.9%; in the assay on UACC-62 melanoma it was 27.7%. In addition, the growth with LOX IMVI melanoma is 24.7%.

On to `O=C(CI)NC(=O)NC(=O)NCc1ccccc1`, for which the growth in the assay on DU-145 prostate was 78.2%; in the assay on K-562 leukemia it was -59.8% (active); in the assay on MALME-3M melanoma it was -59% (active); in the assay on MDA-MB-231 breast it was 11.3%; with RXF 393 renal, 48.5%; in the assay with SF-268 CNS, 58.5%. Also, the growth was 91.6% in the assay on SF-295 CNS; 27.3% in the assay on SF-539 CNS; 83% with UACC-257 melanoma; 6.48% (active) in the assay with M14 melanoma; 17.4% in the assay with HCT-15 colon; 17.2% in the assay on HT29 colon. The growth in the assay with SNB-75 CNS is 81.4%; with SNB-19 CNS it was 101%; in the assay on U251 CNS, 84%; with PC-3 prostate, 93.9%; in the assay on SK-MEL-5 melanoma it was 56.1%; with UACC-62 melanoma, 79.3%. The figures for the growth with LOX IMVI melanoma and in the assay with SK-MEL-28 melanoma were -77.7% (active) and 49.4%, respectively.

Take `CN(CCCNC(=O)CCOCCOCCOCCNC(=O)Cc1ccc2ccc3cccc4ccc1c2c34)CCCNc1cc(-c2ccc3ccccc3c2)nc2ccccc12`: the growth in the assay with DU-145 prostate was -95.8% (active); in the assay with K-562 leukemia, -88.3% (active); in the assay on MALME-3M melanoma it was -69.6% (active); in the assay on MDA-MB-231 breast, -70.7% (active); with RXF 393 renal it was -37.7% (active); in the assay with SF-268 CNS it was -82.9% (active). For the same compound, the growth with SF-295 CNS is -71.1% (active); in the assay with SF-539 CNS it was -98.6% (active); in the assay with UACC-257 melanoma, -70% (active); in the assay on M14 melanoma, -89.7% (active); in the assay on HCT-15 colon it was -77.5% (active); in the assay with HT29 colon, -87.6% (active). Further, the growth in the assay on SNB-75 CNS is -95.7% (active); in the assay with SNB-19 CNS, -95.1% (active); in the assay with U251 CNS, -70.7% (active); with PC-3 prostate, -93.6% (active); in the assay with SK-MEL-5 melanoma, -96% (active); in the assay with UACC-62 melanoma it was -65.9% (active). Also, the figures for the growth in the assay on LOX IMVI melanoma and in the assay with SK-MEL-28 melanoma were -43.7% (active) and -94% (active), respectively.

Turning to `O=C(c1c[nH]c2ccccc12)c1n[nH]c(=S)n1-c1cccc(Br)c1`, the growth in the assay with DU-145 prostate is 103%; with K-562 leukemia it was 84.6%; in the assay on MALME-3M melanoma it was 95.4%; in the assay with MDA-MB-231 breast it was 76.9%; with RXF 393 renal, 104%; in the assay with SF-268 CNS, 95.4%. Further, the growth in the assay with SF-295 CNS was 102%; with SF-539 CNS, 106%; in the assay on UACC-257 melanoma, 97.4%; in the assay with M14 melanoma, 99.3%; in the assay with HCT-15 colon it was 40.9%; with HT29 colon, 96.2%. In addition, the growth with SNB-75 CNS is 83.2%; in the assay with SNB-19 CNS, 93.8%; in the assay on U251 CNS, 97.3%; with PC-3 prostate it was 87.8%; in the assay on SK-MEL-5 melanoma, 28%; with UACC-62 melanoma it was 51.9%. Moreover, the growth in the assay with LOX IMVI melanoma is 93.2%.

In the case of `CS(=O)(=O)c1ccc(NC(=O)c2ccccc2)nc1`, the growth with DU-145 prostate is 108%; with K-562 leukemia it was 100%; in the assay with MALME-3M melanoma, 108%; in the assay with MDA-MB-231 breast it was 99.1%; in the assay on RXF 393 renal, 106%; with SF-268 CNS it was 107%. For the same compound, the growth with SF-295 CNS was 106%; in the assay on SF-539 CNS, 104%; in the assay on UACC-257 melanoma, 95.6%; with M14 melanoma, 115%; in the assay on HCT-15 colon, 104%; in the assay with HT29 colon it was 83.6%. In addition, the growth in the assay on SNB-75 CNS was 104%; in the assay with SNB-19 CNS, 95.7%; in the assay with U251 CNS, 102%; in the assay with PC-3 prostate, 93.6%; in the assay on SK-MEL-5 melanoma, 101%; in the assay with UACC-62 melanoma, 95.4%. For the same compound, in the assay with LOX IMVI melanoma, the growth was 98.6%.

For `C=C1CC[C@@H]2C(C)(C)[C@@H](O)CC[C@@]2(C)[C@@H]1COc1ccc2ccc(=O)oc2c1`, the growth was 91.8% in the assay with DU-145 prostate; 53.3% in the assay with K-562 leukemia; 89% with MALME-3M melanoma; 89.4% with MDA-MB-231 breast; 88.5% with RXF 393 renal; 78% in the assay on SF-268 CNS. The growth in the assay on SF-295 CNS was 62.5%; in the assay on SF-539 CNS, 86.1%; with UACC-257 melanoma, 77.3%; in the assay on M14 melanoma it was 80.4%; in the assay on HCT-15 colon it was 66.7%; in the assay on HT29 colon it was 64.3%. Also, the growth in the assay with SNB-75 CNS is 83.8%; with SNB-19 CNS, 85.8%; in the assay on U251 CNS it was 75.8%; with PC-3 prostate, 49.7%; in the assay on SK-MEL-5 melanoma it was 61.7%; with UACC-62 melanoma it was 55.1%. Besides, in the assay on LOX IMVI melanoma, the growth is 82.8%.

With `O=C(Nc1ccccc1[N+](=O)[O-])c1ccc(Cl)c(Cl)c1`, the growth with DU-145 prostate was 102%; in the assay with K-562 leukemia it was 91.9%; with MALME-3M melanoma, 93.5%; with MDA-MB-231 breast it was 93.2%; in the assay on RXF 393 renal, 88.1%; with SF-268 CNS, 89.8%. The growth is 93.3% in the assay with SF-295 CNS; 89.4% with SF-539 CNS; 90.8% in the assay on UACC-257 melanoma; 101% with M14 melanoma; 91% in the assay with HCT-15 colon; 98.7% in the assay on HT29 colon. Also, the growth is 69.6% with SNB-75 CNS; 101% in the assay with SNB-19 CNS; 86.1% with U251 CNS; 80.3% with PC-3 prostate; 84.2% in the assay on SK-MEL-5 melanoma; 87.2% in the assay with UACC-62 melanoma. In the assay on LOX IMVI melanoma, the growth was 85.9%.
